From PubChem BioAssay
Compounds with a hit are over-represented: about 11% of the library has one in this group of screens.
Pf growth 48h = P. falciparum growth inhibition at 48 hours (one generation). P. falciparum luciferase growth in erythrocytes, 48 h. Potency, µM (series often up to 28.7 µM), most hits filed as inhibitors. 310,000 compounds, 5.9% hits. AID 504832
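Read-out is firefly luciferase luminescence from an integrated reporter in P. falciparum, so falling signal marks reduced parasite growth. Infected erythrocytes were at 2% hematocrit and 0.1% parasitemia (final) in Albumax-supplemented RPMI 1640.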
Pf growth 96h = P. falciparum growth inhibition at 96 hour, primary screen for plastid delayed-death inhibitors; P. falciparum luciferase reporter growth, 96 h; Potency, µM (titrated, usually from 28.7 µM), actives largely listed as inhibitors; 320,000 compounds, 6.9% hits; AID 504834
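Plates of compound plus infected erythrocytes (2% hematocrit, 0.05% parasitemia final) incubate 96 hours, 37 C, 5% CO2. Detection reagent added; reduced luminescence from the parasites' luciferase reporter flags inhibition.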
NS1 inh = blocks influenza NS1 protein function; AID 2326; 270,000 compounds, 0.4% hits; Potency, µM (doses to about 46.1 µM); calls by dose curve; also: actives are rising curves; nearly all actives have a fitted effect of over 50% in size
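In this qHTS, NS1 from influenza A is expressed in budding yeast, where it slows growth. Cells are switched from glucose to 2% galactose medium (pH 6.0, -URA), treated with compound, and growth recovery is read at OD600.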
AMA1-RON2 inh = disrupts binding of P. falciparum AMA1 to RON2. AlphaScreen AMA1-biotinylated RON2 peptide binding. Potency, µM (series often up to 58.2 µM), most hits filed as inhibitors. 360,000 compounds, 0.2% hits. AID 720542; also: nearly all actives have a fitted effect of over 45% in size
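AMA1 (3D7) with his tag at 25 nM final met compounds first, then biotinylated RON2 peptide at 25 nM; detection used donor plus acceptor beads, 10 µg/mL apiece, read by AlphaScreen after 30 min at room temperature.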
Sm TGR block = S. mansoni TGR enzyme inhibition; AID 485364; Potency, µM (top dose mostly 114 µM), actives largely listed as inhibitors; Q962Y6; purified TGR, DTNB reduction, TNB absorbance 405 nm; 360,000 compounds, 3% hits; also: nearly all actives have a fitted effect of over 60% in size
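First, TGR (20 nM dispensed) and NADPH were mixed with compound. Second, a 15 min room-temperature incubation followed. Third, further NADPH and then DTNB were added to start the reaction. Finally, TNB absorbance was monitored kinetically.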
Flu NS1 inh = influenza NS1 function inhibition validation | shares compounds with NS1 inh | influenza NS1 function cell assay, 15-point titration | activity change, negative = inhibition, % at 32.9 µM | 1,400 tested, under 10 active | AID 492980; calls by dose curve
Hits are given with their value; – = inactive; ? = inconclusive; · = not tested or not shown. Unless noted, calls follow the shape of the dose curve; as a rule, active = well fitted curve in the direction sought with a large enough effect; inconclusive = small, poorly fitted or top-dose-only effect, or another doubt; inactive = no such curve, though single readings can be large; an effect the other way counts as inactive or inconclusive.

SMILES	Pf growth 48h	Pf growth 96h	NS1 inh	AMA1-RON2 inh	Sm TGR block	Flu NS1 inh
CCCc1cc(=O)oc2cc(OCC(=O)N3CCC(C(=O)O)(c4ccccc4)CC3)ccc12	?	?	11µM	–	–	?
Cc1cc(N2CCN(C)CC2)nc2ccc(NC(=S)N3CCCCCC3)cc12	?	–	–	–	–	·
CC(C)[C@H](NC(N)=O)C(=O)Nc1cccc(S(=O)(=O)NC2=NCCCCC2)c1	–	–	·	–	–	·
O=C(c1cc(NC(=O)C23CC4CC(CC(C4)C2)C3)cc(NC(=O)C23CC4CC(CC(C4)C2)C3)c1)N1CCCCC1	1.85µM	1.47µM	11.2µM	–	–	–
O=C(NCc1cccnc1)C1CCCN(S(=O)(=O)c2ccccc2)C1 (stereo not given)	–	·	1.6µM	–	?	–
CCC(C)n1c(O)c(C(c2ccccn2)c2c(O)n(C(C)CC)c(=S)[nH]c2=O)c(=O)[nH]c1=S (stereo not given)	–	–	?	–	?	·
COc1cccc(C(=O)Nc2ccccc2OCc2cc(=O)n3cc(C)ccc3n2)c1	·	·	·	·	–	·
CCCN(CCC)C(=O)CN1C(=O)CSc2ccc(S(=O)(=O)N3CCC(C)CC3)cc21	·	·	·	·	–	·
CCOC(=O)C1C(=O)CC(C)(O)C(C(=O)OCC)C1c1ccc([N+](=O)[O-])cc1 (stereo not given)	–	?	–	–	–	·
Cc1cc(C)nc(SCc2nnc(SCc3ccc([N+](=O)[O-])cc3)n2Cc2ccco2)n1	?	–	–	–	–	·
O=S(=O)(c1ccc2nc(-c3ccco3)c(-c3ccco3)nc2c1)N1CCOCC1	11.7µM	–	1µM	–	1.58µM	–
COc1cc(/C=C/C(=O)O)cc(S(=O)(=O)Nc2ccccc2Oc2ccccc2)c1OC	?	–	?	–	–	–
Cn1c(=O)cc(OCCCC(=O)NCCCN2CCN(Cc3ccccc3)CC2)c2ccccc21	?	–	3.55µM	–	–	–
O=C(CSc1nnc(C2CC2)n1CC1CCCO1)Nc1cccc(Cl)c1 (stereo not given)	–	–	–	–	–	·
O=C1CSCN1c1cc(Cl)ccc1Cl	–	–	?	–	·	–
CC1CCCCN1C(=O)CN1C(=O)CSc2ccc(S(=O)(=O)N3CCOCC3)cc21 (stereo not given)	–	–	–	–	–	·
NNC(=O)CNC(c1ccccc1)c1cc(Br)ccc1NC(=O)c1cccc(Cl)c1 (stereo not given)	13.1µM	?	11.2µM	–	–	–
CN(C(=O)c1ccc(NC(=O)Cc2ccc(NC(=O)C3CCN(C(=O)CCc4ccccc4)CC3)cc2)cc1)C1CCCC1	·	·	·	–	·	·
CCc1[nH]c(=S)c(C#N)c(-c2ccccc2)c1C(=O)OC	–	–	10µM	–	–	–
CCn1c(SCC(=O)N2CCC(C)CC2)nc2c(c1=O)SCC2	?	–	2µM	–	–	–
O=C(Nc1cccs1)Nc1ccc(F)cc1F	–	?	–	–	–	·
COc1cccc(CN2CC(C(=O)NC3CCC(O)CC3)CCC2=O)c1 (stereo not given)	–	–	–	–	–	·
Cc1cc2cc(CNC(=O)c3ccc(S(=O)(=O)N4CCCC4)cc3)ccc2n1C	?	9.3µM	10µM	–	–	–
CN(Cc1cccc(F)c1)C(=O)c1ccc(S(=O)(=O)C(F)F)cc1	–	–	2.8µM	–	–	–
COc1ccc(C)cc1S(=O)(=O)Nc1cc2c3c(c1)C(C)C(=O)N3CCC2 (stereo not given)	?	?	·	–	–	·
SMILES	Pf growth 48h	Pf growth 96h	NS1 inh	AMA1-RON2 inh	Sm TGR block	Flu NS1 inh
O=S(=O)(N/N=C/c1ccc(Cl)cc1)c1ccc(Cc2ncc(C(F)(F)F)cc2Cl)s1	–	·	–	–	–	·
O=c1ccc(Cl)n[nH]1	–	–	7.94µM	–	–	–
COc1ccc(-n2cc(-c3ccccc3)nc2SC)cc1	–	–	–	–	–	·
O=C(Nc1nc(-c2ccco2)c(-c2ccco2)s1)C1CC(=O)N(c2ccc3c(c2)OCCO3)C1 (stereo not given)	–	–	10µM	10µM	11.2µM	–
CCN(CC)C(=O)CSc1nc2ccccc2c(=O)n1-c1ccccc1OC	?	–	35µM	–	–	–
c1ccc(-n2cnc3cc(NCc4ccncc4)ccc32)cc1	?	?	?	–	–	–
